Mtb hypoxia rep – reduces hypoxia-regulated biosensor signal in M. tuberculosis | AID 1159583 | fluorescence inhibition, % (concentration not given with the values) | 300,000 tested, 0.1% active | M. tuberculosis hypoxia-regulated fluorescent reporter, fluorescence; in the data active means fluorescence inhibition mostly above about 23%, no sharp cut-off; inactive means mostly below about 17%
ugtP null kill – kills S. aureus RN4220 lacking UgtP. S. aureus RN4220 ugtP deletion, OD600 growth, 16 h. growth inhibition, % (test concentration not listed). 330,000 tested, 0.54% active. AID 1259309; in the data active means growth inhibition above about 68%;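 further: plate controls were untreated wells for no effect and antibiotic for full effect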
RN4220 kill – S. aureus RN4220 growth inhibition | OD600, 16 h | inhibition, % (test concentration not listed) | 330,000 tested, 0.33% active; in the data active means inhibition above about 85%;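 further: plate controls were untreated cells for no effect and reference antibiotic for full effect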
SSB-PriA inh – K. pneumoniae PriA-SSBct interaction inhibition | AID 1272365 | AlphaScreen SSBct-PriA binding, biotinylated peptide | inhibition, % at 33 µM | 430,000 tested, 0.6% active; in the data active means inhibition mostly above about 37%, no sharp cut-off; inactive means mostly below about 20%;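 further: plate controls were negative control peptide for no effect and reference peptide for full effect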
The depositor's hits bear a star; i = inactive; . = no result given; ! = not active in a repeat. Shown are actives, neighbours in structure and some others; about 1.1% of the full set was active somewhere.

SMILES | Mtb hypoxia rep | ugtP null kill | RN4220 kill | SSB-PriA inh
CCSc1ccc2c(c1)N(CCCN1CCN(C)CC1)c1ccccc1S2 | 16.7 | 29.0 | -7.2 | 43.0*
Cc1c(Cl)sn(-c2ccc(Cl)cc2)c1=O | . | 100.7* | 100.7* | -21.9
COc1ccc(-n2c(Cc3cccn3C)nnc2SCC(=O)Nc2ccccc2F)cc1 | . | 3.7 | 10.1 | -0.8
CSCc1ccc(C(=O)Nc2nc(-c3ccccn3)cs2)cc1 | . | . | . | 114.0*
CCOC(=O)c1c(C)oc2c1c(C(c1ccc(OC)cc1)N1CCOCC1)c(O)c1ccccc12 (configuration not stated) | . | . | . | -3.0
O=C(CS(=O)(=O)c1cccs1)Nc1cc(F)ccc1F | . | . | . | 4.0
Oc1ccc(N=Cc2c[nH]c3ccccc23)cc1 | . | . | . | 46.0*
O=C(O)CCC(=O)Nc1nnc(C(F)(F)F)s1 | . | -5.0 | 2.0 | -3.0
COc1ccc(Oc2cc(C)c3cccc(C)c3n2)cc1 | . | 95.7* | -5.7 | -16.0
COc1cc(-n2c(=S)[nH]c3ccccc3c2=O)c(Cl)cc1Cl | . | -58.4 | -5.1 | 3.3
O=C(/C=C/c1cccs1)NC(=S)Nc1ccc(C(=O)O)cc1 | . | . | . | -15.6
Cc1ccc(-c2c(C(=O)O)c(C(=O)O)c3n2CSC3)cc1 | 14.6 | 7.3 | -6.8 | 72.8*
CCCCCn1c(NS(=O)(=O)c2ccccc2)c(C(=O)OCC)c2nc3ccccc3nc21 | . | . | . | 69.6*
CCCCOc1ccc(CSCCN=C(N)N)cc1 | 4.5 | 100.1* | 20.9 | -14.2
Cc1ccc2nc(N3C(=O)C(O)=C(C(=O)c4ccc(C)o4)C3c3ccc(O)cc3)sc2c1 (configuration not stated) | 0.3 | 87.3* | 43.8 | -1.0
CCn1cc(C(=O)O)c(=O)c2cc(F)c(N3CCN(C(=S)NC(=O)c4cc(OC)cc(OC)c4)CC3)cc21 | 4.7 | 99.0* | 99.7* | 5.2
CCN1/C(=C/C(C)=C/c2sc3ccccc3[n+]2CC)Sc2ccccc21 | . | 99.4* | 99.8* | 76.3
O=c1c2ccccc2oc2cc(-c3ccc4cc[nH]c4c3)ccc12 | 18.6 | 1.9 | 4.2 | -3.8
c1csc(-c2nc3c4ccccc4c4ccccc4c3[nH]2)c1 | 2.8 | 89.7* | 81.2 | 12.5
Cc1nnc(SCC2=C(C(=O)O)N3C(=O)C(NC(=O)Cn4cnnn4)C3SC2)s1 (configuration not stated) | . | 100.3* | 100.2* | 6.0
Cn1cccc1C=NNC(=O)c1cc(-c2cccs2)nc2ccccc12 | -4.6 | 11.7 | 1.3 | 56.4
CN(CC1CCCO1)S(=O)(=O)c1ccc(C(=O)Nc2nc(-c3cccnc3)cs2)cc1 (configuration not stated) | . | . | . | 9.2
O=C(N/C(=C/c1ccc([N+](=O)[O-])cc1)C(=O)N1CCCC1)c1ccccc1 | 18.9 | -3.4 | 2.1 | -4.0
Cc1ccsc1C=Nn1c(-c2ccccn2)n[nH]c1=S | 0.5 | -0.3 | 5.4 | 88.0*
O=c1c2ccccc2oc2ccc(-c3ccc4[nH]ccc4c3)cc12 | 3.2 | 92.3* | 12.9 | -4.9
SMILES | Mtb hypoxia rep | ugtP null kill | RN4220 kill | SSB-PriA inh
NC(=O)C1CCN(C(=O)Cc2csc(Nc3cccc(C(F)(F)F)c3)n2)CC1 | . | . | . | 2.0
Cc1ccc2nc(/C(C#N)=C\c3ccc([N+](=O)[O-])o3)[nH]c2c1 | . | 98.7* | 99.5* | -5.1
COc1cc(OC)cc(C(=O)Nc2ccc(Nc3ccccc3)cc2)c1 | 4.5 | 12.1 | -7.8 | 44.9*
Cn1nc(CNC(=O)C2CCC2)cc1C1CC1 | . | . | . | -5.0
CCOc1ccc(/C=C2\SC(=S)NC2=O)cc1OC | 5.9 | 87.6* | 79.1 | -3.4
N#CC(C#N)=C1C=CC=CN1/C(=C\c1ccco1)C(=O)c1ccc(-c2ccccc2)cc1 | 5.7 | -3.7 | 1.7 | 7.9
C=CCOCC(O)Cn1c(NCc2ccco2)nc2c1c(=O)[nH]c(=O)n2C (configuration not stated) | . | . | . | 67.0*
CCC(=O)NCc1nc(C)cc(N(C)C)n1 | . | . | . | -6.0
Cc1nc(SCC(=O)NCc2ccc3c(c2)OCO3)nc(C)c1C | 22.9* | 9.6 | 4.7 | 10.0
CCCCCCCCCC[n+]1cccc2c3ccccc3ccc21 | 13.2 | 100.0* | 100.5* | -4.4
O=C(c1cc2ccccc2o1)n1sc(=O)c2ccccc21 | . | . | . | -1.0
Cc1cc2cc(CNC(=S)Nc3ccccc3)ccc2n1C | . | . | . | 66.4
CCOC(=O)C1=C(COC(=O)c2ccc(OC)c(S(=O)(=O)N3CCOCC3)c2)NC(=O)NC1C (configuration not stated) | 18.0* | 1.7 | 1.3 | 8.3
O=C1OC2(CCN(C(=O)Nc3ccc4c(c3)OCO4)CC2)c2ccccc21 | . | . | . | 9.0
N=C(N)Sc1cn(Cc2cccc(F)c2)c2ccccc12 | . | . | . | 45.0*
CCOc1cc2[nH]c(=O)n(Cc3ccc(C(=O)NCCOC)cc3)c(=O)c2cc1OCC | 0.3 | -2.6 | 5.5 | 104.2*
NC(Cn1cncn1)=NOC(=O)c1ccc(Cl)cc1Cl | . | . | . | -13.8
CNC(=S)Nc1ccc(-c2nc3ccc(C)cc3s2)cc1 | 36.7* | -1.1 | -8.0 | -13.0
CC(=NNC(=O)c1nnn(-c2nonc2N)c1CN(C)c1ccccc1)c1ccccc1O | . | . | . | -3.9
COCCN(Cc1ccsc1)C(=O)CCc1ccc(C(F)(F)F)cc1 | . | . | . | -26.0
COc1ccc([N+](=O)[O-])c(S(=O)(=O)c2ccc(Cl)cc2)n1 | 3.2 | 100.4* | 100.0* | -9.0
Cc1nc(C(=O)Nc2nc(-c3ccccn3)cs2)nn1-c1ccc(F)cc1 | . | . | . | 90.4*
CCN1C(=O)C(C)(C)COc2ccc(NS(=O)(=O)c3ccc(NC(C)=O)cc3)cc21 | . | . | . | 10.0
Brc1ccc(COc2cccc3ccc(N4CCC(Cc5ccccc5)CC4)nc23)cc1 | . | . | . | 0.0
CC(=O)c1ccc(C(=O)N(CCCn2ccnc2)c2nc3c(C)cc(C)cc3s2)cc1 | . | . | . | 49.0*
SMILES | Mtb hypoxia rep | ugtP null kill | RN4220 kill | SSB-PriA inh
c1ccc(-c2n[nH]c(-c3ccccn3)n2)cc1 | . | 1.9 | 0.3 | 42.4*
COc1cc(NS(C)(=O)=O)ccc1Nc1c2ccccc2nc2ccccc12 | -0.5 | 99.7* | -8.5 | 22.1
Fc1ccccc1CSc1nnc(-c2cnccn2)n1Cc1ccco1 | 5.5 | -1.9 | 7.3 | -8.2
C(=N\Nc1nncc2ccccc12)/c1ccccc1 | . | . | . | i
CCn1cc(CN2CCC(C(=O)Nc3cccc(-c4cccc(F)c4)c3)CC2)cn1 | 6.8 | -9.3 | -3.9 | 38.5*
CCCN1CCCc2cc(CCNS(=O)(=O)c3ccc(OC)c(OC)c3)ccc21 | . | . | . | 67.0*
O=C(c1ccccc1)c1coc2c1C(=O)c1ccccc1C2=O | -3.1 | 7.0 | -3.0 | -2.5
CCCCCCCCCCSc1n[nH]c(N)n1 | 9.9 | 83.8* | 16.1 | -1.4
Cc1ccc2c(c1)C1CN(C)CCC1N2Sc1ccccc1[N+](=O)[O-] (configuration not stated) | . | . | . | 55.2*
CN1C(=C=Cc2cc(I)c(O)c(I)c2)C(C)(C)c2ccccc21 | . | . | . | i

High-throughput results as filed in PubChem BioAssay.
